Reference: PMC4336329 (PLoS ONE, 2015)
In all, about 310,000 compounds went through this assay and about 14,000 (4.5%) showed an effect of 50% or more. The effect is printed as a negative number. Only a selection was taken, and strong results are over-represented in it overall.

Molecular target: human ether-à-go-go-related gene (hERG) potassium channel (human, UniProt Q12809)
Test: primary screen, population patch clamp on CHO cells stably expressing hERG; higher = less effect of the substance
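Note: peak tail current of the secondary pulse compared with the same well before compound.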

Chain of human ether-à-go-go-related gene (hERG) potassium channel (Q12809 whole entry, looked up): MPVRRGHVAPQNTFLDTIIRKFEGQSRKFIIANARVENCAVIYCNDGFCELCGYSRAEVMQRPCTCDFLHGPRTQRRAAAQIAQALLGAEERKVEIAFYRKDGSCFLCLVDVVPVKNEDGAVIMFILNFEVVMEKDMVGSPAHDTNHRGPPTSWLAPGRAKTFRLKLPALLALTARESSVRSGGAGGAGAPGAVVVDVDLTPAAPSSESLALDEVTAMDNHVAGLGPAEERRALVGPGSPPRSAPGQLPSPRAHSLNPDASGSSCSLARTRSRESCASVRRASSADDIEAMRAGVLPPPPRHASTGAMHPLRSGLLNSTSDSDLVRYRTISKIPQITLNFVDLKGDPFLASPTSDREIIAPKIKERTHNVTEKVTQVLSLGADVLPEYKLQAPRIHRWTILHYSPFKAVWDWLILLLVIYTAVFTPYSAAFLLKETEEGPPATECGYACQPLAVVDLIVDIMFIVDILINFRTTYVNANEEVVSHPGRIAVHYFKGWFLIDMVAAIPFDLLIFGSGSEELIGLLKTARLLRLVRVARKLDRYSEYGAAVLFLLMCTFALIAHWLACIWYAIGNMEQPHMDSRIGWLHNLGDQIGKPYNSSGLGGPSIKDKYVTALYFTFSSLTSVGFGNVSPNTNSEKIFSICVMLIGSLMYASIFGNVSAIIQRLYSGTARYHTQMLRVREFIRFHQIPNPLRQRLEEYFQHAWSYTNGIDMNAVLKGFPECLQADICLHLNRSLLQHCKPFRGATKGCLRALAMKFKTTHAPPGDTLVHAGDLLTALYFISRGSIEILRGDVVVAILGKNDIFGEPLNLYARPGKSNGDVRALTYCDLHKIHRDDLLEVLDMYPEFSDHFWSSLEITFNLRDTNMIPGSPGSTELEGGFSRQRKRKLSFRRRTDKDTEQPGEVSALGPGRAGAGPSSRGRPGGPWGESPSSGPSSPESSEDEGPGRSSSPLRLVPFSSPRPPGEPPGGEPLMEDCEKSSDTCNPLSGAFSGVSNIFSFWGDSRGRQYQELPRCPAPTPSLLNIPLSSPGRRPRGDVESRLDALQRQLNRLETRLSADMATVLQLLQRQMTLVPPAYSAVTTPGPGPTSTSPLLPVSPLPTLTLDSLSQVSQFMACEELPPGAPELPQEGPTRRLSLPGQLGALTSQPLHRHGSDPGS

SMILES | hERG current change (%, negative = inhibition) at 10uM
Cc1ccc(S(=O)(=O)N2CCN(c3ccc(N4CCOCC4)nn3)CC2)cc1[N+](=O)[O-] | -4.74%
CCCCN1CC[C@H]2C=CC[C@@H](C(=O)NCc3ccc(OC)cc3)[C@H]2C1=O | 2.71%
Cc1ccc(N2C(=O)CSC2c2cccnc2)cc1F (centres unmarked) | 5.77%
Cc1cccn2c(=O)c3cc(S(=O)(=O)c4ccc(F)cc4)c(=N)n(Cc4ccco4)c3nc12 | -34.8%
CC1=C(C(=O)OC(C)C)C(c2ccncc2)n2ncnc2N1 (centres unmarked) | 0.568%
CN(C(=O)COC(=O)c1ccc(Cl)c(S(=O)(=O)N2CCCCC2)c1)C1(C#N)CCCCC1 | -57.4%
COc1ccc(N=N/C(C(C)=O)=C(/C)O)cc1 | -24.5%
C#CCNC(=O)C1CCN(c2cc(C)nc(-c3ccccc3)n2)CC1 | -40.7%
CN1CCN(C(=O)c2ccccc2NC(=O)CCN2C(=O)c3ccccc3C2=O)CC1 | -3.71%
O=C1CC(c2ccc(F)cc2)CC2=C1C(c1ccc([N+](=O)[O-])o1)Nc1ccccc1N2 (centres unmarked) | -47.3%
CCSc1nnc([C@H](Cc2c[nH]c3ccccc23)NC(=O)OC(C)(C)C)o1 | -21.5%
c1ccc(-c2noc(-c3ccc4ccccc4c3)n2)cc1 | 11.9%
COc1cccc(CN(C)C(=O)CSCC(=O)Nc2cc(C)on2)c1OC | 11.6%
Cc1cc(-c2nn(-c3ccccc3F)cc2CN2CCC(C(N)=O)CC2)c(C)s1 | -28.5%
Cl.O=C(COc1ccc(Cl)cc1)NCCN1CCCC1 | -40%
COc1c(F)c(F)c(C(=O)Nc2ccccc2N2CCN(C(=O)C(C)C)CC2)c(F)c1F | 6.51%
O=C(CSc1ccc([N+](=O)[O-])cn1)Nc1ccccc1N1CCOCC1 | -19.2%
CCCC(=O)Nc1cc(-c2nnc(OC)c3ccccc23)ccc1N1CCCCC1 | -36.3%
Cc1cc(-c2ccc(C)c(S(=O)(=O)NCCCN(Cc3ccccc3)C(C)C)c2)on1 | -36.9%
O=C(O)/C=C/c1ccc2c(c1)OCCO2 | -25%
Cc1cc(C)c2nc3nc(C)cc(C)c3c(N)c2c1 | -65.5%
C=CCc1ccc(OCC(O)CN2CCN(c3ccccc3)CC2)c(OC)c1.Cl (centres unmarked) | -70.3%
CC(=O)OC(C(=O)Nc1nccs1)c1ccccc1 (centres unmarked) | 2.26%

SMILES | hERG current change (%, negative = inhibition) at 10uM
Cc1nc2scc(-c3cccs3)c2c(=O)n1CC(=O)O | 5.83%
COc1cc(Br)c(-c2sc(Nc3ccccc3)n[n+]2-c2ccccc2)cc1OC.[Cl-] | -68.7%
O=C(Nc1ccc2c(c1)OCO2)c1ccc(Cl)s1 | -2.22%
CN(C)CCCN(C(=O)c1ccc2c(c1)CCCC2)c1nc2ccc(F)cc2s1.Cl | -66.9%
O=C(Nc1nnc(Cc2ccccc2F)s1)c1ccccc1Cl | 12.6%
CCN1CCN(C(=O)/C=C/c2ccc(F)cc2)CC1 | -43.2%
COc1ccc(OCCSc2nnc(CCNC(=O)c3ccc(OC)cc3)n2C)cc1 | -6.83%
CC(C)N(CCNC(=O)COc1ccc2oc3c(c2c1)CCCC3)C(C)C | -73.3%
O=C(Nc1ccn(-c2ccccc2)n1)c1ccccc1Br | -66%
O=C(CCc1nnc(C2CCCCC2)o1)N1CCN(C2CCCCC2)CC1 | 10.4%
Cc1nc(SCC(=O)NC2CCCCC2C)c(C#N)c(C)c1C (centres unmarked) | -7.03%
COc1ccc(NC(=O)C2CCN(C(=O)c3cccs3)CC2)cc1 | -12.4%
CCCCOCCCn1c(-c2ccco2)nc2nc3ccccc3nc21 | -55.9%
Cc1nc2cc(-c3ccc(Cl)cc3)nn2c(C)c1CCC(=O)NC(C)c1ccc2c(c1)OCCO2 (centres unmarked) | -23.8%
CCC(C)(C)NC(=O)C(OC(=O)c1ccco1)c1ccccc1F (centres unmarked) | 13.4%
CC(=O)c1c(C)[nH]c(C(=O)NCCC2=CCCCC2)c1C | 4.77%
COc1ccc(-n2cc(CNCCc3ncc(C)[nH]3)c(-c3ccccc3Cl)n2)cc1 | -63.6%
O=C(NCCCl)Nc1cc([N+](=O)[O-])ccc1Cl | 16.9%
O=C(Cc1cccs1)NNC(=O)c1ccc(F)cc1 | 3.91%
COc1ccc(F)cc1CN1CCN(c2ncnc3scc(-c4ccccc4)c23)CC1 | -41.6%
COc1ccc(OCCn2c(=N)n(CCO)c3ccccc32)cc1.Cl | -24.2%
COC(=O)c1ccc(N2CCN(C(=O)C3CC3)CC2)c([N+](=O)[O-])c1 | -7.61%
CCCC(C)C1(CC)C(=O)NC(=Nc2ccc(F)cc2)NC1=O (centres unmarked) | 17.5%

SMILES | hERG current change (%, negative = inhibition) at 10uM
Cc1cc(O)c(C=Nc2ccc(N3CCOCC3)cc2)c(C)c1Cl | 18.5%
CCN(CC(=O)NCc1cccnc1)S(=O)(=O)c1ccc(OC)cc1 | -28.3%
CS(=O)(=O)N(CC(=O)N1CCOCC1)Cc1ccc(Cl)cc1 | 4.67%
O=C(CCC1CCCN(C(=O)c2ccc3c(c2)OCO3)C1)NCc1ccc(F)c(F)c1 (centres unmarked) | -8.73%
CCOC(=O)c1c(C)oc2ccc(OC(=O)c3cccs3)cc12 | -5.96%
CCCN(CC(=O)Nc1ccccc1C)C(=O)COc1c(C)cccc1C | -4.72%
CN(CC(O)COc1ccc2ccccc2c1)C1CCCCC1.Cl (centres unmarked) | -45.2%
O=C(NCCc1ccccc1)/C(=C\c1ccc([N+](=O)[O-])cc1)NC(=O)c1ccc(Br)cc1 | -37.8%
O=C(O)c1ccc(N/N=C/c2ccc(-c3cccc(Cl)c3)o2)cc1 | 8.51%
COc1ccc(CCN2CC(C(=O)NCCCn3nc(C)cc3C)CCC2=O)cc1 (centres unmarked) | -23.3%
COc1ccccc1Nc1c2c(nc3ccccc13)CCC2 | -45.6%
Cc1cc2oc(=O)cc(CN3CCN(Cc4ccccc4)CC3)c2cc1O | -53.3%
COc1ccc(C2Nc3ccccc3C(=O)N2Cc2ccccc2)cc1COc1ccccn1 (centres unmarked) | -49.4%
CN1CCN(C(=O)/C=C/c2ccc([N+](=O)[O-])cc2)CC1 | -67%
O=C(Nc1ccccc1)C(=O)Nc1ccc2c(c1)N(C(=O)C1CC1)CCC2 | -5.26%
CC(C)CCn1c(CN2CCN(Cc3ccccc3)CC2)nc2c1c(=O)[nH]c(=O)n2C | -17.6%
Cc1c(NC(=O)CSc2n[nH]c(=O)n2-c2ccccc2)c(=O)n(-c2ccccc2)n1C | 16.9%
COc1cccc(NC(=O)C(NCC(C)(C)CN(C)C)c2ccccc2)c1.O=C(O)C(=O)O (centres unmarked) | -48.4%
CC(C)(C)NC(=O)CN1C(=O)/C(=C/c2ccccc2)SC1=S | 10%
Cc1ccc(CNc2ccc3nnc(-c4ccccc4)n3n2)cc1 | 15.7%
CCOc1ccc2oc(-c3ccccc3)c(C(=O)N3CCN(C)CC3)c2c1 | -9.67%
Cc1ccc(C(=O)Nc2nc(N)n(-c3ccccc3)n2)cc1 | -0.817%
CC1CCN(C(=O)CSc2nnc(-c3ccc(S(=O)(=O)N4CCOCC4)cc3)n2C)CC1 | -4.38%

SMILES | hERG current change (%, negative = inhibition) at 10uM
CC(C)=C1C2CCC1C(C(=O)Nc1sc(C)c(-c3ccc(C(C)C)cc3)c1C(N)=O)C2C(=O)O (centres unmarked) | -22.5%
O=C(CCCOc1ccc(Br)cc1)NCCc1ccc(OC(F)F)cc1 | -67.7%
Cn1c(-c2ccc(F)cc2)cnc1NCc1ccc(F)cc1 | -40.7%
O=C(CCCN=C1NS(=O)(=O)c2ccccc21)OCc1cc([N+](=O)[O-])cc2c1OCOC2 | -14.7%
COc1ccc(C(=O)NNC(=O)c2ccncc2)cc1[N+](=O)[O-] | 25.2%
Cc1cc(Cl)c(OCCCCN2CCOCC2)c(Br)c1 | -30.2%
CC1C/C(=N\NC(=S)NC(C)C)CC(C)(C)C1 (centres unmarked) | 9.06%
CCOc1ccc(S(=O)(=O)n2nnc3ccccc32)cc1C | 14.6%
O=C(CCCCCN1C(=O)c2cccc3cccc(c23)C1=O)NCc1ccco1 | 13.2%
CCC(C)NC(=O)C1CCN(S(=O)(=O)c2cc([N+](=O)[O-])ccc2Cl)CC1 (centres unmarked) | -0.184%
Cc1ccc(NC(=O)CCN2CCN(C/C=C/c3ccccc3)CC2)cc1C.Cl | -71.8%
O=C(Nc1ccnn1C1CCN(Cc2cccnc2)CC1)c1ccccc1Cl | -37.1%
Cc1ccc(C(=O)c2nc(C(=O)NCCO)nc3ccccc23)cc1 | 25.8%
O=C(CCCN1C(=O)/C(=C\c2cccs2)SC1=S)Nc1cccc(C(=O)O)c1 | 9.57%
O=C(NCCOc1ccc(Cl)cc1)C1CC(=O)N(c2ccc(F)cc2)C1 (centres unmarked) | -69.4%
C=CCc1ccc(OCC(O)CO)c(OC)c1 (centres unmarked) | 11.6%
Cc1nc2cc3nc(C(F)(F)F)[nH]c3cc2[nH]1 | 0.0754%
Cl.Nc1nc(N2CCN(C(=O)c3ccco3)CC2)nc2ccc(Br)cc12 | -59.5%
OCCCNc1nc(-c2ccc(Cl)cc2)nc2ccccc12 | -63.1%
CN(C)S(=O)(=O)c1cccc(COC(=O)c2cc([N+](=O)[O-])ccc2N2CCOCC2)c1 | -52.7%
Cc1ccc(-c2nn(C)c(=O)c3ccccc23)cc1S(=O)(=O)NCCN(C)C | 4.35%
Cc1cccc(NS(=O)(=O)c2csc(C(N)=O)c2)c1 | 8.92%
Cc1ccc(S(=O)(=O)N2CCN(Cc3cc(=O)n4ccccc4n3)CC2)c(C)c1 | -80.6%
